Experimental data from PubChem BioAssay (Tox21).
Results filed as inconclusive are left out. Active and inactive are the calls of the source. The call rests on the fitted dose curve; in most records, active means well fitted curve in the direction sought with a large enough effect in the repeat runs; inconclusive means weak or mixed curves; inactive means no such curve, though single readings can be large; an effect the other way counts as inactive or inconclusive.

Columns and labels:
[1] = A CellTox Green Cytotoxicity Assay to monitor cytotoxicity in HEK293 cells - 40 hour (AID 1224871); further: nearly all actives have a fitted effect of over 45% in size
Procedure, shortened: (§1)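 HEK293 cells, 600/well, were preincubated 5 hours and then exposed to compounds at 37 C for up to 40 hours. A cell-impermeant cyanine dye staining dead-cell DNA was read by fluorescence at 0, 8, 16, 24, 32 and 40 h time points.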

[2] = qHTS RealTime-Glo MT Cell Viability Assay in HEK293 cells - 16 hour (AID 1224872); further: top concentration of the series differs between compounds; nearly all actives have a fitted effect of over 50% in size
Procedure, shortened: (§2)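 Tox21 10K qHTS, HEK293, 600 cells/well, RealTime-Glo reagent co-dispensed with cells; 5 h preincubation, compound by pintool, 37 C, luminescence at 0–40 h.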

[3] = qHTS RealTime-Glo MT Cell Viability Assay in HepG2 cells - 8 hour (AID 1224873); further: nearly all actives have a fitted effect of over 55% in size
Procedure, shortened: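 HepG2 cells mixed with RealTime-Glo MT reagents (NanoLuc plus cell-permeant prosubstrate) were seeded at 600 cells/well, incubated 5 h at 37 C/5% CO2, then pinned with compounds in DMSO; nonlytic luminescence tracked viability during 40 h treatment.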

[4] = qHTS RealTime-Glo MT Cell Viability Assay in HEK293 cells - 40 hour (AID 1224874); settings: RealTime-Glo luminescence; max response: stronger effect = lower value; further: nearly all actives have a fitted effect of over 50% in size
Procedure, shortened: (§3)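 600 cells/well were plated with the nonlytic NanoLuc/prosubstrate reagent, pre-incubated 5 h, then given 23 nL of compound in DMSO. Incubation at 37 C for 40 h, with luminescence from viable-cell-reduced substrate read repeatedly from 0 h.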

[5] = A CellTox Green Cytotoxicity Assay to monitor cytotoxicity in HEK293 cells - 24 hour (AID 1224875); further: series mostly up to about 77 µM; nearly all actives have a fitted effect of over 45% in size
Procedure, shortened: as §1

[6] = A CellTox Green Cytotoxicity Assay to monitor cytotoxicity in HepG2 cells - 16 hour (AID 1224876); further: nearly all actives have a fitted effect of over 45% in size
Procedure, shortened: (§4)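 HepG2 cells, 600/well, preincubated 5 h with CellTox Green dye, then exposed to Tox21 compounds in DMSO at 37 C for up to 40 h. Dead-cell DNA fluorescence read at the indicated time point.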

[7] = qHTS RealTime-Glo MT Cell Viability Assay in HepG2 cells - 32 hour (AID 1224877); further: nearly all actives have a fitted effect of over 55% in size
Procedure, shortened: (§5)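 Cells + NanoLuc/prosubstrate dispensed (600 cells/well) → 5 h at 37 C/5% CO2 → compounds in DMSO transferred → 40 h incubation at 37 C, luminescence read at 0, 8, 16, 24, 32, 40 h.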

[8] = A CellTox Green Cytotoxicity Assay to monitor cytotoxicity in HepG2 cells - 24 hour (AID 1224878); further: nearly all actives have a fitted effect of over 45% in size
Procedure, shortened: as §4

[9] = A CellTox Green Cytotoxicity Assay to monitor cytotoxicity in HepG2 cells - 40 hour (AID 1224879); further: nearly all actives have a fitted effect of over 40% in size
Procedure, shortened: as §4

[10] = qHTS RealTime-Glo MT Cell Viability Assay in HEK293 cells - 0 hour (AID 1224880)
Procedure, shortened: as §3

[11] = A CellTox Green Cytotoxicity Assay to monitor cytotoxicity in HEK293 cells - 32 hour (AID 1224881); further: nearly all actives have a fitted effect of over 40% in size
Procedure, shortened: as §1

[12] = A CellTox Green Cytotoxicity Assay to monitor cytotoxicity in HepG2 cells - 0 hour (AID 1224882); further: nearly all actives have a fitted effect of over 35% in size
Procedure, shortened: as §4

[13] = A CellTox Green Cytotoxicity Assay to monitor cytotoxicity in HepG2 cells - 32 hour (AID 1224883); further: nearly all actives have a fitted effect of over 50% in size
Procedure, shortened: as §4

[14] = qHTS RealTime-Glo MT Cell Viability Assay in HepG2 cells - 16 hour (AID 1224885); further: nearly all actives have a fitted effect of over 50% in size
Procedure, shortened: as §5

[15] = qHTS RealTime-Glo MT Cell Viability Assay in HEK293 cells - 24 hour (AID 1224886)
Procedure, shortened: as §2

[16] = qHTS RealTime-Glo MT Cell Viability Assay in HEK293 cells - 8 hour (AID 1224887)
Procedure, shortened: as §3

[17] = A CellTox Green Cytotoxicity Assay to monitor cytotoxicity in HEK293 cells - 16 hour (AID 1224888); further: nearly all actives have a fitted effect of over 35% in size
Procedure, shortened: as §1

[18] = qHTS RealTime-Glo MT Cell Viability Assay in HepG2 cells - 0 hour (AID 1224889); further: nearly all actives have a fitted effect of over 50% in size
Procedure, shortened: as §5

[19] = A CellTox Green Cytotoxicity Assay to monitor cytotoxicity in HepG2 cells - 8 hour (AID 1224890); further: nearly all actives have a fitted effect of over 45% in size
Procedure, shortened: as §4

[20] = A CellTox Green Cytotoxicity Assay to monitor cytotoxicity in HEK293 cells - 8 hour (AID 1224884); further: nearly all actives have a fitted effect of over 35% in size
Procedure, shortened: as §1
On the % scale 0 is the no-effect control and ±100 the full control effect.

COP(=O)(OC)Oc1ccc([N+](=O)[O-])cc1
inactive: Potency [1] | Potency [2] | Potency [3] | max response [4] -20.5% | Potency [5] | Potency [6] | Potency [7] | Potency [8] | Potency [9] | Potency [10] | Potency [11] | Potency [12] | Potency [13] | Potency [14] | Potency [15] | Potency [16] | Potency [17] | Potency [18] | Potency [19]

O=c1[nH]c(Cl)c(Cl)cc1Cl
inactive: Potency [1] | Potency [2] | Potency [3] | max response [4] 0.811% | Potency [5] | Potency [6] | Potency [7] | Potency [8] | Potency [9] | Potency [10] | Potency [11] | Potency [12] | Potency [13] | Potency [20] | Potency [14] | Potency [15] | Potency [16] | Potency [17] | Potency [18] | Potency [19]

CN/C(=N\[N+](=O)[O-])NCc1cnc(Cl)s1
inactive: Potency [1] | Potency [2] | Potency [3] | max response [4] -7.42% | Potency [5] | Potency [6] | Potency [7] | Potency [8] | Potency [9] | Potency [10] | Potency [11] | Potency [12] | Potency [13] | Potency [20] | Potency [14] | Potency [15] | Potency [16] | Potency [17] | Potency [18]

O=P(Cl)(Cl)Cl
inactive: Potency [1] | Potency [2] | Potency [3] | max response [4] 0.904% | Potency [5] | Potency [6] | Potency [7] | Potency [8] | Potency [10] | Potency [11] | Potency [12] | Potency [13] | Potency [20] | Potency [14] | Potency [16] | Potency [17] | Potency [18]

CCOC(=O)CCN(SN(C)C(=O)Oc1cccc2c1OC(C)(C)C2)C(C)C
inactive: Potency [1] | Potency [2] | Potency [3] | max response [4] -6% | Potency [5] | Potency [6] | Potency [7] | Potency [8] | Potency [9] | Potency [11] | Potency [12] | Potency [13] | Potency [14] | Potency [15] | Potency [16] | Potency [17] | Potency [18] | Potency [19]

O=NN(CCO)CCO
inactive: Potency [1] | Potency [2] | Potency [3] | max response [4] 7.2% | Potency [5] | Potency [6] | Potency [7] | Potency [8] | Potency [9] | Potency [11] | Potency [12] | Potency [13] | Potency [20] | Potency [14] | Potency [15] | Potency [16] | Potency [17] | Potency [18] | Potency [19]
